Results reported in PubChem BioAssay.
Calls of active or inactive are those of the source.

What was measured:
[1] = system: XIP peptide (Xip251-270) binding; experiment: XIP fragment 251-270 binding compounds – biochemical, small-molecule microarray, fluorescence 635/667 nm, 0.1 µg/mL protein, primary screen (AID 1182); settings: fluorescent protein binding, 635 nm, higher = more signal, called active from +8 up or from −8 down
XIP peptide (Xip251-270) = experiment: compounds binding XIP fragment 251-270 – biochemical, small-molecule microarray, fluorescence 635/667 nm, 0.5 µg/mL protein, primary screen (AID 1183); settings: fluorescence 635 nm, higher = more signal
[2] = blood-stage malaria parasite viability loss – strain 3D7, DAPI fluorescence, 100 nL, primary screen (AID 1184);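 further: parasites grown inside human red blood cells in medium with human serum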; settings: P. falciparum 3D7 growth, 3 d, higher = more signal
[3] = molecular target: Homeobox protein Hox-A13 (Mus musculus) (UniProt Q62424); experiment: disruptors of Hoxa13 oligonucleotide interaction – biochemical, fluorescence polarization, labeled oligonucleotide, primary screen (AID 1185); settings: Hoxa13:DNA binding, 15 min, higher = more signal, called active from +8 up or from −8 down
Homeobox protein Hox-A13 (Mus musculus), sequence (Q62424 whole entry, looked up): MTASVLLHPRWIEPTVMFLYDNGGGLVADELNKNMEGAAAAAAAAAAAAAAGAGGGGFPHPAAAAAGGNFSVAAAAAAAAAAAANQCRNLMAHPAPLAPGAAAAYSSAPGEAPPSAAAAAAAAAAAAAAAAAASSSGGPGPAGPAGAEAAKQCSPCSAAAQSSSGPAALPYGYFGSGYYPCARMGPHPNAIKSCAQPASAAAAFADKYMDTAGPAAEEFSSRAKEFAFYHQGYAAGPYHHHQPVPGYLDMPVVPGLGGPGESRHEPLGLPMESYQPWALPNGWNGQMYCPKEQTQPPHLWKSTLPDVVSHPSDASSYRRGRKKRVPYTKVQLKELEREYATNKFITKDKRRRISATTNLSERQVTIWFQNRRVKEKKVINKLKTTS

SMILES | composite z-score [1] | composite z-score (XIP peptide (Xip251-270)) | z-score [2] | z-score [3]
CC(C)(C)N1C(=O)[C@H]2[C@@H]3C(=CC[C@H]2C1=O)C(=O)[C@H]1O[C@H]1[C@H]3O | 0.139 (inactive) | 0.283 | -2.38 | -5.76 (inactive)
CC(=O)OC[C@H]1O[C@H](CC=NOCC[C@@H]2C=C[C@H](OC(C)=O)[C@@H](COC(C)=O)O2)C=C[C@@H]1OC(C)=O | -0.0772 (inactive) | 0.677 | 0.256 | -0.963 (inactive)
CC(CCC(=O)OC[C@H]1O[C@H](C#Cc2ccccc2)C=C[C@@H]1Oc1ccc(C)cc1)=NOC[C@@H](C)[C@H](OCc1ccccc1)C(C)C | -0.582 (inactive) | -0.693 | -0.0982 | -0.499 (inactive)
C[C@@H](c1ccccc1)N1C(=O)[C@H]2[C@H]3[C@H](O)[C@H](O)CC(=NOC[C@@H](O)COCc4ccco4)[C@H]3CC[C@H]2C1=O | 0.15 (inactive) | 0.316 | -2.06 | -3.21 (inactive)
C#CCCCON=C1[C@H]2CCn3c(=O)n([C@@H](CC)c4ccccc4)c(=O)n3[C@H]2[C@H](O)[C@@H]2O[C@H]12 | 0.967 (inactive) | -0.226 | -0.9 | -3.68 (inactive)
C[C@@H]1CC[C@H]2C(=O)N3[C@@H](CC[C@@H](C)[C@@H]3c3ccc(Br)cc3)C(=O)N2[C@H]1c1ccc(Br)cc1 | -0.22 (inactive) | 0.335 | -0.212 | -3.21 (inactive)
CON=C[C@@H](OC)[C@H](C)C=CCC(=O)OC | -1.44 (inactive) | -0.499 | -0.166 | -0.326 (inactive)
CC(C)[C@H](NC(=O)OC(C)(C)C)[C@@H](O)CC(=O)C(C)(C)C | -0.232 (inactive) | -0.19 | 0.227 | -0.092 (inactive)
